Measured values reported in the supplement of paper PMC6555819.

How the values were obtained:
Test in all cases: PBM binding z-score (relative to random genomic background probes); higher = stronger binding; sequences stand for … in GC…GCGATTGACAGCGTAGAATGAAGG
[1] = tested on: FXR:RXRa (NR concentration 270 nM, RXRa partner concentration 90 nM)
Summary of the method: (§1)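 For binding z-scores, the reference was random background probes on custom Agilent 4×180K protein-binding microarrays. These arrays were incubated 1 h with ligand-free nuclear receptor dimers in PBS pH 7.4, 2% milk, 0.02% Triton X-100, 1 mM DTT, 0.2 mg/mL BSA and 0.4 mg/ml salmon testes DNA. Fluorescence was scanned after antibody detection of each partner (one per run) and regression-normalized.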

[2] = tested on: LXRa:RXRa (NR concentration 270 nM, RXRa partner concentration 90 nM)
Summary of the method: as §1

[3] = tested on: LXRa homodimer (NR concentration 270 nM)
Summary of the method: as §1

[4] = tested on: LXRb:RXRa (NR concentration 270 nM, RXRa partner concentration 90 nM)
Summary of the method: as §1

[5] = tested on: LXRb homodimer (NR concentration 270 nM)
Summary of the method: as §1

[6] = tested on: PPARa:RXRa (NR concentration 270 nM, RXRa partner concentration 90 nM)
Summary of the method: as §1

[7] = tested on: PPARg:RXRa (NR concentration 180 nM, RXRa partner concentration 90 nM)
Summary of the method: as §1

[8] = tested on: PPARg:RXRa 270nM:90nM, anti-RXR (NR concentration 270 nM, RXRa partner concentration 90 nM)
Summary of the method: as §1

[9] = tested on: PPARg:RXRa 30nM:10nM, anti-RXR (NR concentration 30 nM, RXRa partner concentration 10 nM)
Summary of the method: as §1

[10] = tested on: PPARg:RXRa 90nM:30nM, anti-RXR (NR concentration 90 nM, RXRa partner concentration 30 nM)
Summary of the method: as §1

[11] = tested on: PPARg:RXRa DBDmut IVT, anti-RXR (DBD mutation: RXRa K156A/R161A, NR concentration 270 nM, RXRa partner concentration 90 nM)
Summary of the method: as §1

[12] = tested on: PPARg:RXRa IVT, anti-PPARg (NR concentration 270 nM, RXRa partner concentration 90 nM)
Summary of the method: as §1

[13] = tested on: PPARg DBDmut:RXRa IVT, anti-PPARg (DBD mutation: PPARg1 K132A/R137A, NR concentration 270 nM, RXRa partner concentration 90 nM)
Summary of the method: as §1

[14] = tested on: PPARg DBDmut IVT, anti-PPARg (DBD mutation: PPARg1 K132A/R137A, NR concentration 270 nM)
Summary of the method: as §1

[15] = tested on: PPARg homodimer (NR concentration 180 nM)
Summary of the method: as §1

[16] = tested on: PXR:RXRa (NR concentration 270 nM, RXRa partner concentration 90 nM)
Summary of the method: as §1

[17] = tested on: PXR homodimer (NR concentration 270 nM)
Summary of the method: as §1

[18] = tested on: RARa:RXR (NR concentration 270 nM, RXRa partner concentration 90 nM)
Summary of the method: as §1

[19] = tested on: RARa homodimer (NR concentration 270 nM)
Summary of the method: as §1

[20] = tested on: RARb:RXRa (NR concentration 270 nM, RXRa partner concentration 90 nM)
Summary of the method: as §1

| Sequence | PBM binding z-score [1] | PBM binding z-score [2] | PBM binding z-score [3] | PBM binding z-score [4] | PBM binding z-score [5] | PBM binding z-score [6] | PBM binding z-score [7] | PBM binding z-score [8] | PBM binding z-score [9] | PBM binding z-score [10] | PBM binding z-score [11] | PBM binding z-score [12] | PBM binding z-score [13] | PBM binding z-score [14] | PBM binding z-score [15] | PBM binding z-score [16] | PBM binding z-score [17] | PBM binding z-score [18] | PBM binding z-score [19] | PBM binding z-score [20] |
| --- | --- | --- | --- | --- | --- | --- | --- | --- | --- | --- | --- | --- | --- | --- | --- | --- | --- | --- | --- | --- |
| CGTCCAAGTTCAGAGAGGTCAGTGAATGCCGAGT | 3.32 | 3.64 | 3.27 | 3.1 | 0.431 | 3.19 | 0.531 | 1.5 | -0.176 | 0.671 | 0.453 | 0.71 | -0.268 | -0.219 | 4.09 | 6.4 | 13 | 3.9 | 1.51 | 4.09 |
| CCGACTGGGACATAAGGTTACCATAAGCCAGCCC | 0.338 | 2.04 | 0.14 | 0.621 | -0.915 | 1.21 | 1.61 | 2.59 | 0.545 | 1.96 | 1.57 | 0.909 | -1.05 | -1.68 | 0.314 | 0.0588 | -0.0723 | 0.922 | -0.0116 | 1.05 |
| AGTATGAGGTTACCAAAGATCAGGGAAACGCTTG | 1.85 | 5.92 | 0.237 | 3.08 | 0.134 | 2.76 | 1.79 | 1.65 | 0.652 | 1.11 | 1.3 | 1.52 | 0.279 | 0.406 | 0.714 | 1.62 | 0.275 | 2.21 | 0.475 | 2.19 |
| TCTTGCAGATCAAAGGTTAAGAAAGCCGAAGCCT | 1.5 | 1.61 | -0.333 | 1.79 | -0.606 | 4.12 | 5.83 | 6.41 | 5.71 | 6.62 | 0.914 | 2.37 | 0.0487 | -1.09 | 0.464 | 1.72 | -0.464 | 2.7 | -0.444 | 1.7 |
| TCATATAGGTACATGCTAGGTGAAAGTCCGATCT | 0.846 | 1.11 | 0.242 | 0.622 | 0.134 | 1.15 | 0.699 | 2.04 | 3.56 | 2.99 | 2.58 | 1.73 | 0.847 | 1.54 | 0.444 | 0.528 | 0.248 | 0.868 | 0.997 | 0.432 |
| ATCTCTAGGTAAGGTTCAGTGAAAGATCGATAGA | 0.902 | 1.26 | 0.551 | 1.07 | 1.03 | 1.4 | 1.25 | 2.17 | 0.962 | 1.9 | 1.52 | 1.27 | 1.88 | 0.757 | 1.1 | 0.838 | 0.974 | 1.21 | 1.79 | 1.34 |
| TCTCGGAGGACACCAAGGTCAGAGCTTTCCAGAG | 1.66 | 1.05 | 0.191 | 1.09 | -0.834 | 1.86 | 0.127 | 1.65 | 2.01 | 1.76 | 1.32 | 1.11 | -0.509 | -0.885 | 1.73 | 2.54 | 2.65 | 2.17 | -0.289 | 3.27 |
| CAAACTAGGTCACGAAAGTTCAAAGTCGAATGAC | 6.48 | 7.84 | 8.43 | 6.15 | 1.48 | 6.14 | 9.94 | 8.29 | 6.58 | 8.35 | 8.72 | 9.1 | 2.45 | 4.02 | 4.73 | 7.11 | 8.3 | 6.02 | 2.95 | 5.27 |
| CCGACTGGGGCAAGGTTACCCTAACGCACAGCCA | 0.301 | 0.334 | -0.217 | 0.52 | -1.15 | 1.88 | 2.75 | 3.18 | 0.752 | 2.75 | 2.55 | 3.74 | -0.273 | -0.891 | 0.107 | 0.232 | -0.208 | 0.791 | -0.576 | 1.58 |
| GCTGCTAGGTCCACTGATGGTCAGCTAAAGCTCG | -0.489 | -0.3 | -0.698 | -0.586 | -0.746 | -0.509 | -0.592 | -0.813 | -0.963 | -0.946 | 0.0704 | -0.423 | -1.19 | -1.02 | -1.01 | -0.525 | -1.03 | -0.598 | -1.55 | 0.403 |
| TCATAGAGGTAAAGGTGAAAGTCGAACGATATGA | 1.13 | 1.35 | -0.575 | 1.3 | -0.862 | 3.63 | 3.74 | 5.04 | 3.97 | 4.88 | 2.03 | 3.05 | 0.77 | 0.323 | 0.369 | 1.15 | -0.365 | 2.03 | 0.137 | 2.19 |
| CCTTACCGGTCACTCCAGGTTATAGCATCGGAGT | 2.6 | 6.15 | 4.71 | 2.67 | 1.65 | 1.3 | 0.603 | 0.901 | 0.0814 | 0.653 | 1.13 | 1.44 | -0.00194 | -0.042 | 1.6 | 1.94 | 1.24 | 1.37 | 1.2 | 2.9 |
| CCTATTGGGCCAAAGGTCATTGATTCCAATGCTC | 4.7 | 5.15 | 4.17 | 4.72 | 1.02 | 5.83 | 11.8 | 9.98 | 10.5 | 12.1 | 4.3 | 6.28 | -0.0108 | 0.0368 | 4.43 | 5.28 | 2.34 | 6.32 | 1.8 | 4.42 |
| TCTTGTAGATGAAAGGTTAAGAAAGCCGAAGCCT | 1.26 | 1.83 | 0.275 | 1.67 | 0.361 | 3.62 | 5.98 | 6.86 | 6.79 | 7.44 | 2.04 | 2.16 | 0.389 | 0.195 | 0.811 | 1.29 | 0.117 | 2.05 | 0.435 | 1.73 |
